# Measurements from PubChem BioAssay (NCI).
# This is part of a sample that, as a whole, favours compounds with a hit. Of some 79,000 tested, about 15% had one in any assay. Values without a mark were called inactive. The source made the active and inactive calls. Cut-off read from the data, not from the text of the source: active = growth inhibition above about 70%; inactive = the rest.
# What was measured:
# [1] = NCI Yeast Anticancer Drug Screen. Data for the rad52 strain (AID 147);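 note: 0% = growth of vehicle-treated control cultures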; details: S. cerevisiae rad52 mutant growth inhibition, hits give high values
# In short: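 DNA repair-defective yeast; compound exposure; growth scored against vehicle controls.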
# [2] = NCI Yeast Anticancer Drug Screen. Data for the wt1 strain (AID 149);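 note: 0% = growth of vehicle-treated wt1 cultures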; details: S. cerevisiae wt1 strain (SPY 50644) growth inhibition, hits give high values
# In short: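 Yeast wt1 strain exposed to compounds; growth inhibition measured relative to vehicle-treated controls.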
# [3] = NCI Yeast Anticancer Drug Screen. Data for the rad50EPP+ strain (AID 151);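 note: 0% = growth of vehicle-treated control cultures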; details: S. cerevisiae rad50 mutant strain, hits give high values
# In short: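 rad50EPP+ yeast treated with test compounds. Readout: growth vs vehicle control.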
# [4] = NCI Yeast Anticancer Drug Screen. Data for the mgt1 strain (AID 153); details: S. cerevisiae mgt1 mutant growth inhibition, hits give high values
# In short: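 Growth inhibition relative to vehicle controls was scored for the mgt1 yeast strain after compound exposure.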
# [5] = NCI Yeast Anticancer Drug Screen. Data for the rad50 strain (AID 155);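 note: 0% = growth of vehicle-only cultures of the same strain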; details: S. cerevisiae rad50 strain growth inhibition, hits give high values
# In short: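 Yeast carrying a defined DNA repair defect were exposed to test compounds, and growth was compared with vehicle-treated controls to give percent inhibition.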
# [6] = NCI Yeast Anticancer Drug Screen. Data for the mec2-1 strain (AID 157); details: S. cerevisiae mec2-1 strain, hits give high values
# In short: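 Growth inhibition is read against vehicle-treated controls after compound exposure of the mec2-1 yeast strain, which is defective in DNA damage repair or cell cycle control.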
# [7] = NCI Yeast Anticancer Drug Screen. Data for the rad14 strain (AID 159);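 note: 0% = growth of vehicle-treated control cultures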; details: S. cerevisiae rad14 strain growth inhibition, hits give high values
# In short: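 Yeast cells carrying a defined DNA-repair defect were exposed to compounds, and growth inhibition was calculated relative to vehicle-treated control cultures.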
# [8] = NCI Yeast Anticancer Drug Screen. Data for the sgs1 mgt1 strain (AID 161);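 note: 0% = growth of cultures given vehicle only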; details: S. cerevisiae sgs1 mgt1 strain, hits give high values
# In short: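 Growth of a repair-deficient yeast mutant was monitored after compound treatment and expressed as inhibition relative to vehicle-treated cultures.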
# [9] = NCI Yeast Anticancer Drug Screen. Data for the CLN2oe strain (AID 163);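 note: 0% = growth of vehicle-only control cultures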; details: S. cerevisiae CLN2oe strain, hits give high values
# In short: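 Compound-treated yeast; growth vs vehicle ctrl = % inhibition. Genetically altered strain (cell-cycle control).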
# [10] = NCI Yeast Anticancer Drug Screen. Data for the cln2 rad14 strain (AID 165);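 note: 0% = growth equal to vehicle treated cultures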; details: S. cerevisiae cln2 rad14 strain, hits give high values
# In short: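 Growth inhibition, relative to vehicle-treated controls, is the read-out. The test organism is a yeast strain with defined genetic alterations, cln2 rad14.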
# [11] = NCI Yeast Anticancer Drug Screen. Data for the bub3 strain (AID 167); details: S. cerevisiae bub3 mutant strain, hits give high values
# In short: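 Compounds were applied to a genetically altered yeast strain carrying a cell-cycle control defect. Growth inhibition was scored against vehicle-treated controls.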
# [12] = NCI Yeast Anticancer Drug Screen. Data for the wt2 strain (AID 169);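 note: 0% = growth of vehicle-treated yeast cultures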; details: S. cerevisiae wt2 strain growth inhibition, hits give high values
# In short: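 Compound exposure of yeast; growth compared with vehicle controls; inhibition reported.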
# [13] = NCI Yeast Anticancer Drug Screen. Data for the mlh1 strain (AID 171);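 note: 0% = growth of vehicle-treated control cultures of the same strain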; details: S. cerevisiae mlh1 strain growth inhibition, hits give high values
# In short: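 Compounds are applied to a genetically altered yeast strain, and its growth is compared with that of vehicle-treated cultures to give percent inhibition.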
# [14] = NCI Yeast Anticancer Drug Screen. Data for the sgs1 strain (AID 173);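 note: 0% = growth of vehicle-only control cultures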; details: S. cerevisiae sgs1 mutant, hits give high values
# In short: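 Compounds applied to genetically altered yeast; growth compared with vehicle-treated cultures to give % inhibition.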
# [15] = NCI Yeast Anticancer Drug Screen. Data for the mlh1 rad18 strain (AID 175); details: S. cerevisiae mlh1 rad18 strain growth inhibition, hits give high values
# In short: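 Cells of a genetically altered yeast strain, deficient in DNA damage repair, were treated with compound. Their growth was then compared with that of vehicle-treated cultures to give inhibition.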
# [16] = NCI Yeast Anticancer Drug Screen. Data for the rad18 strain (AID 177); details: S. cerevisiae rad18 mutant growth inhibition, hits give high values
# In short: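 Compounds are applied to a repair-deficient yeast strain, and growth is compared with that of vehicle-treated cultures to give percent inhibition.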
# [17] = at 5.0 µM (retest, dose inferred, filed as 0.5)
# [18] = at 50.0 µM (retest, dose inferred, filed as 5.0)
structure (smiles),measurement,setting,value
Clc1c(Cl)c(Cl)c2c(nnn2C2CCCO2)c1Cl (stereo not drawn),growth inhibition,[1]; at 1.2 µM,10%
same,growth inhibition,[1]; at 3.7 µM,19%
same,growth inhibition,[1]; at 11.0 µM,24%
same,growth inhibition,[1]; at 33.0 µM,33%
same,growth inhibition,[1]; at 100.0 µM,58%
same,growth inhibition,[2]; at 1.2 µM,0%
same,growth inhibition,[2]; at 3.7 µM,-1%
same,growth inhibition,[2]; at 11.0 µM,-5%
same,growth inhibition,[2]; at 33.0 µM,11%
same,growth inhibition,[2]; at 100.0 µM,46%
same,growth inhibition,[3]; at 1.2 µM,-32%
same,growth inhibition,[3]; at 3.7 µM,-10%
same,growth inhibition,[3]; at 11.0 µM,-9%
same,growth inhibition,[3]; at 33.0 µM,-4%
same,growth inhibition,[3]; at 100.0 µM,35%
same,growth inhibition,[4]; at 1.2 µM,-24%
same,growth inhibition,[4]; at 3.7 µM,-9%
same,growth inhibition,[4]; at 11.0 µM,-5%
same,growth inhibition,[4]; at 33.0 µM,-1%
same,growth inhibition,[4]; at 100.0 µM,75% (active)
same,growth inhibition,[5]; at 1.2 µM,5%
same,growth inhibition,[5]; at 3.7 µM,-1%
same,growth inhibition,[5]; [17],4%
same,growth inhibition,[5]; at 11.0 µM,6%
same,growth inhibition,[5]; at 33.0 µM,14%
same,growth inhibition,[5]; [18],38%
same,growth inhibition,[5]; at 50.0 µM,78.3% (active)
same,growth inhibition,[5]; at 100.0 µM,48%
same,growth inhibition,[6]; at 1.2 µM,2%
same,growth inhibition,[6]; at 3.7 µM,-1%
same,growth inhibition,[6]; [17],12%
same,growth inhibition,[6]; at 11.0 µM,10%
same,growth inhibition,[6]; at 33.0 µM,8%
same,growth inhibition,[6]; [18],48%
same,growth inhibition,[6]; at 50.0 µM,85.2% (active)
same,growth inhibition,[6]; at 100.0 µM,76% (active)
same,growth inhibition,[7]; at 1.2 µM,-11%
same,growth inhibition,[7]; at 3.7 µM,-8%
same,growth inhibition,[7]; at 11.0 µM,-1%
same,growth inhibition,[7]; at 33.0 µM,12%
same,growth inhibition,[7]; at 100.0 µM,75% (active)
same,growth inhibition,[8]; [17],-1%
same,growth inhibition,[8]; [18],80% (active)
same,growth inhibition,[8]; at 50.0 µM,78% (active)
same,growth inhibition,[9]; at 1.2 µM,-11%
same,growth inhibition,[9]; at 3.7 µM,1%
same,growth inhibition,[9]; at 11.0 µM,0%
same,growth inhibition,[9]; at 33.0 µM,9%
same,growth inhibition,[9]; at 100.0 µM,33%
same,growth inhibition,[10]; [17],8%
same,growth inhibition,[10]; [18],62%
same,growth inhibition,[10]; at 50.0 µM,74.8% (active)
same,growth inhibition,[11]; at 1.2 µM,-7%
same,growth inhibition,[11]; at 3.7 µM,-8%
same,growth inhibition,[11]; [17],18%
same,growth inhibition,[11]; at 11.0 µM,-22%
same,growth inhibition,[11]; at 33.0 µM,11%
same,growth inhibition,[11]; [18],60%
same,growth inhibition,[11]; at 50.0 µM,83.2% (active)
same,growth inhibition,[11]; at 100.0 µM,50%
same,growth inhibition,[12]; at 1.2 µM,-14%
same,growth inhibition,[12]; at 3.7 µM,-2%
same,growth inhibition,[12]; at 11.0 µM,6%
same,growth inhibition,[12]; at 33.0 µM,60%
same,growth inhibition,[12]; at 100.0 µM,97% (active)
same,growth inhibition,[13]; at 1.2 µM,-5%
same,growth inhibition,[13]; at 3.7 µM,-2%
same,growth inhibition,[13]; at 11.0 µM,4%
same,growth inhibition,[13]; at 33.0 µM,30%
same,growth inhibition,[13]; at 100.0 µM,85% (active)
same,growth inhibition,[14]; at 1.2 µM,-30%
same,growth inhibition,[14]; at 3.7 µM,-13%
same,growth inhibition,[14]; at 11.0 µM,-1%
same,growth inhibition,[14]; at 33.0 µM,12%
same,growth inhibition,[14]; at 100.0 µM,83% (active)
same,growth inhibition,[15]; [17],7%
same,growth inhibition,[15]; [18],45%
same,growth inhibition,[15]; at 50.0 µM,83.8% (active)
same,growth inhibition,[16]; at 1.2 µM,-15%
same,growth inhibition,[16]; at 3.7 µM,-4%
same,growth inhibition,[16]; at 11.0 µM,2%
same,growth inhibition,[16]; at 33.0 µM,14%
same,growth inhibition,[16]; at 100.0 µM,54%
